Measurements reported in PubChem BioAssay AID504332 (National Center for Advancing Translational Sciences (NCATS), 2011).
The whole screen tested about 350,000 compounds, of which about 31,000 (8.9%) were called active. About 15% were inconclusive and are not listed. Many of the other results were omitted from the sample, so actives are more common in it than they were. Unmarked numbers belong to inactive results. Calls follow the shape of the dose curve; as a rule, active = well fitted inhibition curve with a large enough effect; inconclusive = small, poorly fitted or top-dose-only effect; inactive = no such curve, though single readings can be large or run the other way.

The molecules below were run against Histone-lysine N-methyltransferase EHMT2 (Homo sapiens) (UniProt Q96KQ7) (assay: qHTS Assay for Inhibitors of Histone Lysine Methyltransferase G9a). Settings: G9a H3K9 monomethylation, AlphaScreen, 2 h; series mostly up to 59 µM; activity, negative = inhibition: at the top concentration.
Outline: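 Quantitative HTS format: methyltransferase activity on a biotin-tagged H3K9 peptide is measured by AlphaScreen, using a rabbit anti-monomethyl-H3K9 antibody with streptavidin donor and anti-IgG acceptor beads. Final levels are 20 nM enzyme, 500 nM peptide, 20 uM SAM; 2 h RT.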
% is scaled to controls: 0 for no effect and ±100 for the full control effect; potency is read from the fitted curve at half-maximal effect.
Also: nearly all actives have a fitted effect of over 75% in size.

Histone-lysine N-methyltransferase EHMT2 (Homo sapiens), sequence (Q96KQ7 913-1193 limits assumed): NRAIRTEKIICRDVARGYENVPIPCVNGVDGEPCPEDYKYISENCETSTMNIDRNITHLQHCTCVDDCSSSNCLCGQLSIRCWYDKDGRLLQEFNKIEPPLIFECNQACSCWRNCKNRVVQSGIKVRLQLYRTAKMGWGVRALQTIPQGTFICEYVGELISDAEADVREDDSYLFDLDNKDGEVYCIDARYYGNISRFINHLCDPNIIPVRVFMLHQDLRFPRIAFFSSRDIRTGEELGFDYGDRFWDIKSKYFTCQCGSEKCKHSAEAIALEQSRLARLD

SMILES	activity, negative = inhibition	Potency
O=C(Cc1ccc(-n2c(=O)[nH]c3ccccc3c2=O)cc1)N1CCN(c2cccc(Cl)c2)CC1	-10.6% [at 12.7 µM]	
CC(=O)Nc1ccc(S(=O)(=O)N2CCN(C3CCCCCCC3)CC2)cc1	6.22%	
CCc1nc2c(cnn2-c2ccc(C)cc2)c(=O)n1-c1ccc(C)cc1	11.6%	
O=C1C=C(c2cccc(Cl)c2)C[C@@H](c2ccc(F)cc2)C1	6.54% [at 0.501 µM]	
O=C(COC(=O)c1ncc(Cl)c(Cl)c1Cl)NC1CCS(=O)(=O)C1 (centres undefined)	3.15% [at 12.7 µM]	
C/C=C/c1ccc(OCC(O)CN2CCCCCCC2)c(OC)c1 (centres undefined)		20 µM (active)
CCc1ccc(NC(=O)c2nn(-c3ccc(C)cc3)c(=O)n(C)c2=O)cc1	-3.54%	
CCCc1cc(=O)oc2c(C)c(OCC(=O)Nc3ccccn3)ccc12	-3.15% [at 0.0925 µM]	
COc1ccc(-c2nc3nc(C)cc(C)n3c2Nc2c(C)cccc2C)cc1	-32.3%	
O=C(Cn1c(=O)n(-c2ccc(F)cc2)c(=O)c2sc3ccccc3c21)NC1CCCC1	-27.5%	
COc1ccc(CNc2nc(-c3ccc(Cl)cc3)cc(C(F)(F)F)n2)cc1	195%	
Cc1ccc(Cn2c(=N)c(S(=O)(=O)c3ccc(C)cc3)cc3c(=O)n4ccccc4nc32)cc1	12.9% [at 102 µM]	
COc1ccc(C)cc1N(C)C(=O)c1c(C)oc2ncnc(N3CCOCC3)c12	-0.219%	
COc1ccc(C(=O)N/N=C2\CCS(=O)(=O)c3ccc(F)cc32)cc1OC	27.4% [at 12.7 µM]	
CCOc1cc2[nH]c(=S)n(CCCN3CCCC3=O)c(=O)c2cc1OCC	-45.8% [at 12.7 µM]	
N#Cc1ccc(N2Cc3ccccc3/C2=N/C(=O)Nc2ccc(Cl)cc2)cc1	3.53%	
Cc1cn(C)c(CC(=O)NCc2ccccc2)c1C(=O)O	0.148%	
CCC1Nc2ncnc(N3CCN(c4ccccc4)CC3)c2N(Cc2ccc(Cl)cc2)C1=O (centres undefined)	3.93% [at 2.33 µM]	
COc1ccccc1NC(=O)CSc1nc2sc3c(c2c(=O)n1-c1ccccc1)CCN(C)C3		39.8 µM (active)
Clc1ccc(N/N=C/c2cccs2)nn1		35.5 µM (active)
COc1ccc(OCC(=O)NNC(=O)c2ccc(-c3ccccc3)cc2)cc1		79.4 µM (active)
Cc1ccc(OCC(=O)Nc2ccccc2C(=O)NC2CC2)cc1	16.8% [at 12.7 µM]	
CCOc1cc(-c2nnc(SCC(=O)NC3CCCC3)nc2-c2ccc(OC)c(OCC)c2)ccc1OC		11.2 µM (active)
O=C(CCc1nnc(Cc2ccc3c(c2)OCO3)o1)NCCc1ccccc1Cl	27.8% [at 0.501 µM]	

SMILES	activity, negative = inhibition	Potency
COc1cc2ccccc2cc1C(=O)Nc1ccc(NC(=O)c2cccs2)cc1	28.3% [at 102 µM]	
CCCCCCCNC(=O)C1(CC2CC(c3cccc(Br)c3)=NO2)CCN(C(=O)c2cc(OCC)c(OCC)c(OCC)c2)CC1 (centres undefined)	-31.9% [at 2.33 µM]	
Cc1ccc2nc(SCC(=O)N3CCN(c4ccccc4)CC3)nc(=O)n2c1	-0.43% [at 0.501 µM]	
NC(=O)c1ccc(Nc2ccc3c(c2)CCC3)c([N+](=O)[O-])c1	20.1% [at 102 µM]	
Cc1nc2ccccn2c(=O)c1NC(=O)c1cccs1	2.42% [at 102 µM]	
Cc1cccc(NC(=O)CN2CCN(C(=O)C3CCN(C(=O)/C=C/c4ccccc4)CC3)CC2)c1C	14.7% [at 2.33 µM]	
CCc1ccc(Nc2nn3c(=O)c4cc5c(cc4nc3s2)OCO5)cc1	-48.5%	
CCS(=O)(=O)N1CCc2cc(C(=O)N3CCN(c4ccccc4OC)CC3)ccc21	12.5%	
O=C(Nc1ccc(Cl)cc1)C1c2cccc[n+]2CC(=O)N1Cc1ccc2c(c1)OCO2 (centres undefined)		22.4 µM (active)
CCOC(=O)N1CCN(Cc2nc(N)nc(Nc3ccc(C)cc3)n2)CC1	-23.8% [at 2.33 µM]	
COc1ccc(C(=O)Nc2nonc2-c2ccc(OC)c(OC)c2)cc1Cl	1.07%	
COc1ccc(N2CC(NS(=O)(=O)c3ccc4ccccc4c3)CC2=O)cc1 (centres undefined)	-44.8% [at 102 µM]	
COc1cc(/C=C/C2=CC(C)(C)NC(=S)N2)cc(OC)c1OC		39.8 µM (active)
Cc1cccc(C(CC(=O)NCC2(c3ccccc3)CCCC2)c2ccccc2)c1O (centres undefined)	1.08%	
COc1cc(OC)c(C(=O)Nc2ccc(N(C)C)cc2)cc1OC		4.47 µM (active)
Cc1ccc(Cl)cc1NC(=O)/C(C#N)=C\c1cn(Cc2ccc(F)cc2)c2ccccc12	13.7%	
OCC[C@H]1C[C@@H](O)[C@H](O)[C@@]2(OCCc3ccccc32)O1	-2.06% [at 2.33 µM]	
Cc1cc(NC(=O)COc2ccccc2C#N)no1	14.3%	
COc1ccc(Nc2cc(=O)n(-c3ccccc3)c3c2c(=O)n(C)c(=O)n3C)cc1	-9.11% [at 102 µM]	
COc1ccc2[nH]c(=O)c(-c3noc(-c4ccc(F)cc4)n3)cc2c1	-36.9% [at 12.7 µM]	
COc1cc2c(C(=O)N(C)c3cc(Cl)ccc3OC)cn(C)c(=O)c2cc1OC	23.4% [at 102 µM]	
CCOC(=O)C1=C(CN2CCc3ccccc32)NC(=O)NC1c1cccc([N+](=O)[O-])c1 (centres undefined)		39.8 µM (active)
CC(C)Cn1c(N)c(C(=O)NCc2cccs2)c2nc3ccccc3nc21	93.7%	
COc1ccc(OCc2ccc(-c3nc4ccccc4c(=O)n3N)o2)cc1	14.4% [at 2.33 µM]	

SMILES	activity, negative = inhibition	Potency
CC(C)C(=O)OCC(=O)Nc1ccc2c(c1)CCC2	-28.4%	
Cc1cccc(Nc2nc(C)nc(N)c2S(=O)(=O)c2ccccc2)c1	4.77%	
O=C(Cc1ccc(Cl)cc1)Nc1ccc2nn(-c3ccc(Cl)cc3)nc2c1	-2.72%	
CCN1C(=O)[C@H]2[C@@H](c3ccc(C)cc3)N3C(=O)N(c4cccc(Br)c4)C(=O)[C@@]3(CC)[C@H]2C1=O	-0.448% [at 2.33 µM]	
Cc1cccc(NC(=O)C2CCCN2S(=O)(=O)c2cccc3nsnc23)c1C (centres undefined)	-3.86%	
O=C1NCCn2nc3ccccc3c21	16.4% [at 2.33 µM]	
S=c1nc2ccccc2c2nc(-c3cccnc3)[nH]n12		10 µM (active)
CC(=O)N1c2ccccc2CC1C(=O)N1CCN(c2ccc(F)cc2)CC1 (centres undefined)	19.9%	
COc1cc2c(cc1O)[C@H](Cc1ccc(Oc3cc(C[C@@H]4NCCc5cc(OC)c(O)cc54)ccc3O)cc1)NCC2		12.6 µM (active)
CN(Cc1ccccc1)S(=O)(=O)c1ccc(F)c(C(=O)Nc2cccc(Cl)c2Cl)c1	-8.99%	
Cc1ccc(-n2ccc(=O)c(C(=O)O)n2)cc1	-6.92%	
O=C(NCc1cccc(Cl)c1)C1=CC=CN2CCS(=O)(=O)N=C12	-59.1% [at 12.7 µM]	
S=c1[nH]nc(NCCc2ccccc2)s1		0.316 µM (active)
Brc1ccccc1CN1CCC(Cc2ccccc2)CC1		44.7 µM (active)
Cc1ccc(C(C)C)cc1OCC(=O)Nc1ccccc1N1CCCC1		79.4 µM (active)
Nc1ccc2nc3c(=O)[nH]c(=S)[nH]c3nc2c1		10 µM (active)
Cn1nccc1/C=N\NC(=O)c1ccc(Cl)cc1	19.2% [at 102 µM]	
Cc1ccc(CSc2oc(-c3cccs3)nc2S(=O)(=O)c2ccc(C)cc2)cc1	-0.9%	
CCN(CC)C(=O)C(=O)c1cn(CC(=O)NCc2ccc3c(c2)OCO3)c2ccccc12	27.8% [at 12.7 µM]	
CN(C)c1ccc(-n2cccc2/C=C2/SC(=Nc3ccc(F)cc3)NC2=O)cc1	-3.36% [at 102 µM]	
Cc1onc(-c2c(F)cccc2Cl)c1C(=O)N(C)CC(=O)Nc1cccc(F)c1	-18.5% [at 102 µM]	
CCN(CC)c1ccc([N+](=O)[O-])cc1C(=O)O		50.1 µM (active)
CC(Sc1sc(=S)sc1SC(C)C(=O)O)C(=O)O (centres undefined)		50.1 µM (active)
CC(C)CN(C(=O)CSc1nncn1C)C1CCS(=O)(=O)C1 (centres undefined)	7.97% [at 2.33 µM]	

SMILES	activity, negative = inhibition	Potency
Cc1ccc(-c2cc(C(=O)N3CCc4ccccc4C3)no2)cc1	2.95% [at 102 µM]	
CCOC(=O)N1CCN(C(=O)CSc2nc(=O)n3cccc(C)c3n2)CC1	12.4% [at 102 µM]	
CCOC(=O)c1ccccc1NC(=O)COC(=O)C(Cc1c[nH]c2ccccc12)NC(C)=O (centres undefined)	-26.2% [at 102 µM]	
CN(C(=O)C1CCN(c2ncnc3c2nc2n3CCCCC2)CC1)C1CCCCC1		inactive
CCOC(=O)c1ccccc1NC(=O)CC1Nc2ccccc2NC1=O (centres undefined)	-4.54%	
CC1(C)CC(=O)C=C(c2ccc3ncccc3c2)C1	6.31% [at 2.33 µM]	
CC1=NN(Cc2ccccc2)C(=O)/C1=C/c1ccc(N(C)C)cc1		10 µM (active)
O=C(CCc1nc2sc3c(c2c(=O)[nH]1)CCCC3)NCC(=O)Nc1ccccc1Br	-4.82% [at 12.7 µM]	
Cc1ccc(C(=O)CN2C(=O)NC3(CCOc4ccccc43)C2=O)s1 (centres undefined)	-5.02% [at 2.33 µM]	
CCOC(=O)c1ccc(CSc2nnc3cc(C)c4ccccc4n23)cc1	-31.5%	
CCc1noc(C)c1C(=O)NNC(=O)c1ccc(F)cc1	4.99% [at 102 µM]	
O=C(O)c1ccc(N/N=C/c2ccc3ncccc3c2)cc1		10 µM (active)
COc1cccc(NC(=O)Nc2ccc3c(c2)N(C)C(=O)c2ccccc2S3)c1	-33.9%	
O=C(NC(=O)N1CCOCC1)c1ccccc1	-4.57%	
O=C(CSc1n[nH]c(-c2ccccc2)n1)N1CCCCC1	3.52%	
Cc1ccc2[nH]cc(CCNC(=O)C3CCCCC3)c2c1	7.65%	
CSc1ccc(CCNC(=O)c2cnn(-c3ccccc3)c2-n2cccc2)cc1	3.56%	
CCOc1ccc2nc(N(CCCN(C)C)C(=O)c3ccc(C(=O)c4ccccc4)cc3)sc2c1		44.7 µM (active)
Cc1cc(C(=O)COc2ccc(Br)cc2F)c(C)n1C1CC1	-8.88%	
Cc1cc(C)cc(NC(=S)NCCCN2CCOCC2)c1	18%	
COCCNc1ncnc2c1c(-c1ccccc1)cn2-c1ccc(C)c(Cl)c1	2.41%	
Cc1cc2nc(C)n(CCCNC(=O)Nc3ccccc3)c2cc1C	11.2%	
